# Screen size: about 96,000 compounds; about 20,000 (21%) were called active.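 How the source made its calls: active means CYP2C19 inhibition above a set limit at 5 µM in the primary screen (cut at about 50% in these data); inactive means the rest.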 Not all results are given here. Non-standard residues stand in square brackets, D forms with d. Residues, ends and D or L forms follow the SMILES beside them. ξ: configuration not given here. ξV = CC(C)C(N)C(=O)O
# Molecular target: Cytochrome P450 2C19 (Homo sapiens) (UniProt P33261)
# Assay: blockers of cytochrome P450 2C19 activity – biochemical, luminescence, ADME assay, primary screen (AID 778);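 further: plate controls were negative control wells for no effect and 2.5 mM tranylcypromine positive control for full effect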
# Details: CYP2C19 Supersomes, luciferin-H EGE luminescence, 30 min; at 5 µM; stronger effect = higher value
# Cytochrome P450 2C19 (Homo sapiens), sequence (P33261 whole entry, looked up): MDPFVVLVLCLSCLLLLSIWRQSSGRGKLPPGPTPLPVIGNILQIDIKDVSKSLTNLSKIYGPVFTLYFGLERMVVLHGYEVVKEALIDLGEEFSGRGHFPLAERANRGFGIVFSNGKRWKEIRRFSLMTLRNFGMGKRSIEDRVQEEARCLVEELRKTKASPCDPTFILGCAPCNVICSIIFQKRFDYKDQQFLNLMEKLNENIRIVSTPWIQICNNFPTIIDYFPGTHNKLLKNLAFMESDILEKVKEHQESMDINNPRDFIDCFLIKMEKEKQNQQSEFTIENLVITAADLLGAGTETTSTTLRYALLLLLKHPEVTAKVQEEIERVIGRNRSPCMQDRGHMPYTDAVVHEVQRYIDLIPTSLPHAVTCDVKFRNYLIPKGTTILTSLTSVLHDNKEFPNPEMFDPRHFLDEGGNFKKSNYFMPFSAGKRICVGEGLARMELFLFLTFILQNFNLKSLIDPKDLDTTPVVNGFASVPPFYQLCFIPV
row,SMILES,inhibition
1,CS(=O)(=O)N(CC(=O)Nc1ccc(Cl)c(Cl)c1)C1CCCCC1,60.7% (active)
2,CCCCOc1ccc(-c2ncc(C(=O)OCC)c(N)n2)cc1,-11.5% (inactive)
3,Cc1cnc(NC(=O)CSc2nnc(-c3ccc(Cl)cc3Cl)n2N)s1,23.2% (inactive)
4,COc1ccccc1NC(=O)CSc1nnc(Cn2nnc(-c3ccccc3)n2)n1-c1ccccc1,27.4% (inactive)
5,O=C(Nc1cnn(Cc2ccc(Cl)cc2)c1)C1CCCC1,84.8% (active)
6,O=C(OCC#CCSc1nnc(-c2ccncc2)o1)c1sc2ccccc2c1Cl,-11.8% (inactive)
7,Cn1nnnc1SCC(=O)N1CCN(Cc2ccccc2)CC1,38.9% (inactive)
8,COC(=O)c1ccc(C(=O)OC)c(NC(=S)N2CCCCC2)c1,16.7% (inactive)
9,CCOCCCNC(=O)C(NC(=O)c1ccc(=O)[nH]c1)c1ccc(Cl)cc1 (stereo not drawn),-4.8% (inactive)
10,Cc1cc(/C=C2/SC(=O)N(CC(=O)OC(C)C)C2=O)c(C)n1C,1.6% (inactive)
11,CC12CCC(C(=O)N3CCN(c4ncccn4)CC3)(c3nc4ccccc4nc31)C2(C)C (stereo not drawn),31.7% (inactive)
12,COc1cccc(OC)c1C(=O)Nc1nnc(C(C)C)s1,-6.4% (inactive)
13,Cc1ccc(OCC(O)CN2CCN(CC(O)COc3ccc(C)cc3Cl)CC2)c(Cl)c1 (stereo not drawn),-5.7% (inactive)
14,Cc1cc(Nc2ccccc2)nc(N)n1,-8.2% (inactive)
15,CCC(C)n1c(-c2cc(OC)c(OC)c(OC)c2)nc2nc3ccccc3nc21 (stereo not drawn),92.6% (active)
16,Cc1cccc(NC(=O)CSc2nnc(NC(=O)CN3CCOCC3)s2)c1,0.9% (inactive)
17,COC(=O)CSc1nnc(-c2cccnc2)o1,7.2% (inactive)
18,Cc1nnc(SCC(=O)Nc2ncc3c(n2)CC(C)(C)CC3=O)s1,1.5% (inactive)
19,CC1Oc2ccccc2N(Cc2cccnc2)C1=O (stereo not drawn),26.8% (inactive)
20,Cc1cccc(NC(=O)CSC(N)=O)c1C,17.7% (inactive)
21,CC(C)Cn1c(N)c(C(=O)NCc2cccs2)c2nc3ccccc3nc21,19.7% (inactive)
22,CCCCNc1nc2c(c(=O)[nH]c(=O)n2C)n1CCOc1ccccc1,28.9% (inactive)
23,COc1ccccc1C(=O)Nc1ccc(NC(=O)c2ccco2)c(C)c1,45.5% (inactive)
24,O=C(NCc1ccc(Cl)cc1)c1cc(=O)nc2sc(-c3ccccc3)nn12,4.6% (inactive)
25,C=CCNC(=O)c1csc(-c2ccccc2)n1,67.4% (active)

row,SMILES,inhibition
1,O=c1[nH][nH]c(C(F)(F)F)c1C=NCc1ccccc1Cl,93.3% (active)
2,COCc1nnc(NC(=O)CS(=O)(=O)Cc2ccccc2)s1,1.9% (inactive)
3,COC(=O)Nc1ccc(S(=O)(=O)N2CCN(CCN3C(=O)C4C5C=CC(C5)C4C3=O)CC2)cc1 (stereo not drawn),5.6% (inactive)
4,CCCN1CC=C2C(C#N)=C(N)C(C#N)(C#N)C(c3cc(OC)ccc3OC)C2C1 (stereo not drawn),16.6% (inactive)
5,Cc1ccc(N)cc1-n1c(C)ccc1C,23.2% (inactive)
6,O=S(=O)(NCc1ccccn1)c1ccc(F)cc1,40.5% (inactive)
7,CCOC(=O)c1c(-n2cnnn2)sc(C)c1C,7.5% (inactive)
8,CC(NC(=O)CSc1nc2c(cc1C#N)CN(C)CC2)c1ccccc1 (stereo not drawn),79.6% (active)
9,COc1ccc(CNC2CCCCC2)cc1,69.4% (active)
10,CC(=O)CSc1nnc(CSc2ncccn2)n1C1CCCCC1,-8.3% (inactive)
11,CCOC(=O)c1ccn(-c2nc(-c3ccco3)cc(C(F)(F)F)n2)n1,9.7% (inactive)
12,O=C(NCc1ccco1)c1nc(-c2ccccc2)n(-c2ccccc2)n1,25.6% (inactive)
13,Cc1cc(NC(=O)CS(=O)(=O)c2cn(C)c3ccccc23)no1,27.3% (inactive)
14,CCC(=O)OCc1c(C(F)(F)F)nn(C)c1Oc1cccc(C(F)(F)F)c1,57.7% (active)
15,CCCCC(=O)N(c1ccc(OC)cc1)C1C=CS(=O)(=O)C1 (stereo not drawn),19.8% (inactive)
16,O=C(/C=C/c1ccc(Cl)cc1Cl)NCc1ccco1,31.8% (inactive)
17,COc1cc(C(=O)Nc2nccs2)cc(OC)c1OC,17.9% (inactive)
18,CC12CCC(C(=O)N(CCC#N)CCC#N)(CC1=O)C2(C)C (stereo not drawn),-14% (inactive)
19,COC(=O)C1C(=O)CC(C)(O)C(C(=O)OC)C1c1ccc2c(c1)OCO2 (stereo not drawn),29.1% (inactive)
20,CC(C)N(c1ccccc1)c1ncnc(NCCC(=O)O)c1[N+](=O)[O-],55% (active)
21,COc1ccc(S(=O)(=O)Nc2ccc(F)cc2)c(C)c1C,94.9% (active)
22,CCOC(=O)Nc1ccc2c(c1)N(C(=O)CCN1CCN(CCO)CC1)c1ccccc1CC2,-24.8% (inactive)
23,COc1ccc(NC(=O)CSc2nc(NS(=O)(=O)c3ccc(C)cc3)cc(=O)[nH]2)cc1,85.4% (active)
24,N#Cc1c(C(F)(F)F)cc(-c2ccccc2)nc1SCC(=O)N1CCOCC1,0% (inactive)
25,COc1ccc(C2C(C#N)=C(N)Oc3n[nH]c(C)c32)cc1CN1CCN(c2ccc(F)cc2)CC1 (stereo not drawn),70.4% (active)

row,SMILES,inhibition
1,Cc1cccc(CSc2nnc(NC(=O)CSc3nnc(C)s3)s2)c1,20.2% (inactive)
2,CCOC(=O)C1C(=O)C=C(c2ccc(OC)cc2)CC1c1ccco1 (stereo not drawn),28.1% (inactive)
3,NC(N)=N/N=C/c1ccc(OCc2ccc(Cl)cc2Cl)cc1,-10.2% (inactive)
4,COc1ccc(N2C(=O)CC(N3CCC(C(N)=O)CC3)C2=O)cc1 (stereo not drawn),-28.9% (inactive)
5,Cc1ccc(NC(=O)N2CCC(c3nc4c(nnn4Cc4c(F)cccc4Cl)c(=O)[nH]3)CC2)cc1,95.1% (active)
6,N#C/C(=C(/O)COc1cccc2ccccc12)c1nc2ccccc2[nH]1,12% (inactive)
7,CC(=O)NC(C(=O)NCC(N)=O)C(C)C (stereo not drawn) (Ac-[ξV]-Gly-NH2),-4% (inactive)
8,Clc1ccccc1CSc1nnc(-c2ccco2)c(-c2ccco2)n1,31.1% (inactive)
9,CC(C)OCCCNc1ncnc2c1[nH]c1ccc(F)cc12,31.8% (inactive)
10,CC1(C)Cc2nc3sc4c(SCC(=O)NC(c5ccccc5)c5ccccc5)ncnc4c3cc2CO1,15.3% (inactive)
11,COc1cccc(N=c2oc3c(C)ncc(CO)c3cc2C(N)=O)c1,21.1% (inactive)
12,O=C(CN1CCN(c2nc(-c3ccccc3)cs2)CC1)NCc1ccc2c(c1)OCO2,91.6% (active)
13,Brc1ccc(OCCn2ccnc2)cc1,91.7% (active)
14,COc1ccc(CC(NC(C)=O)C(=O)NC2CCN(C(=O)Nc3ccc(C#N)cc3)CC2)cc1OC (stereo not drawn),32% (inactive)
15,CC(CN1CCOCC1)c1ccccc1 (stereo not drawn),26.4% (inactive)
16,O=C1N=C(N2CCOCC2)S/C1=C\C=C/c1ccccc1,10.8% (inactive)
17,Cc1nnsc1S(=O)(=O)Cc1ccccc1Cl,56.2% (active)
18,CCCCOC(=O)Nc1sc2nc(C)cc(C)c2c1-n1cccc1,9.4% (inactive)
19,Cn1c(N)c(C(=O)COC(=O)C23CC4CC(CC(C4)C2)C3)c(=O)n(C)c1=O,13.1% (inactive)
20,N#Cc1ccsc1NC(=O)CN1CCCCC1,-6.2% (inactive)
21,CCOc1ccccc1-n1c(SCC(=O)N2CCCC2)nnc1-c1ccoc1C,2% (inactive)
22,COc1ccc(N2CCN(C(=O)CNC(=O)c3ccc(C(C)(C)C)cc3)CC2)cc1,3.3% (inactive)
23,O=C(Nc1ccc(Cl)cc1)c1ccsn1,25.4% (inactive)
24,CC1(C)COC(c2cccn2Cc2ccccc2Cl)=N1,2.4% (inactive)
25,Cn1c(CO)cnc1SCc1ccccc1,39.7% (inactive)

row,SMILES,inhibition
1,CC1(C)CC(=O)C=C(NCCN2CCNCC2)C1,-7.9% (inactive)
2,O=C(NCC1CCCO1)/C(=C\c1ccco1)NC(=O)c1ccccc1 (stereo not drawn),-11.9% (inactive)
3,Cc1ccc(C(c2nnnn2C(C)(C)C)N2CCc3ccccc3C2)cc1 (stereo not drawn),14.4% (inactive)
4,O=C(COc1ccc2oc3c(c2c1)CCCC3)Nc1ccccn1,21.2% (inactive)
5,CCOC(=O)C1=C(CSc2nnnn2C)N(C)C(=O)NC1c1ccccc1 (stereo not drawn),79.5% (active)
6,N#Cc1c(/N=C/N2CCCC2)oc(-c2ccccc2)c1-c1ccccc1,45.7% (inactive)
7,C/C(N)=C(\C#N)C(=O)NCCc1ccccn1,-6.3% (inactive)
8,COc1ccc(/C(N)=N/OC(=O)Oc2ccccc2)cc1,58.6% (active)
9,Cc1cc(NS(=O)(=O)c2ccccc2)no1,-16.4% (inactive)
10,N#CC1=C(N)Oc2n[nH]c(CSc3ccccc3)c2C12C(=O)Nc1ccccc12 (stereo not drawn),0.5% (inactive)
11,CC(C)NS(=O)(=O)c1ccc(OCC(=O)Nc2ccc3c(c2)OCCO3)cc1,28.9% (inactive)
12,COc1ccc(C(=O)CSc2nnc(COc3ccccc3)n2Cc2ccco2)cc1,35% (inactive)
13,CC(=O)Nc1cccc(/C(C)=N/NC(=O)c2ccccc2Cl)c1,10.9% (inactive)
14,Cc1ccc(NC(=O)C2CC(c3ccc(F)cc3)=NO2)cc1 (stereo not drawn),28.2% (inactive)
15,Clc1ccc(C2CC(c3cccs3)n3ncnc3N2)cc1Cl (stereo not drawn),81.9% (active)
16,CN(CC(=O)Nc1cccc2c1CCCC2)S(=O)(=O)c1ccc(Cl)cc1,-15.4% (inactive)
17,Cc1ccc(Cn2ccc(NC(=O)C3C4CCC(C4)C3C(=O)O)n2)cc1 (stereo not drawn),15% (inactive)
18,O=C(NC1(C(F)(F)F)N=C2SCCN2C1=O)c1ccco1 (stereo not drawn),-15.5% (inactive)
19,Cc1nc(NC2=NC(C(=O)Nc3ccc(Cl)cc3)CC(=O)N2)nc2ccccc12 (stereo not drawn),2.5% (inactive)
20,CCOC(=O)c1cnc(-n2nc(C)cc2C)nc1-n1nc(C)cc1C,5.2% (inactive)
21,COc1cc2c(cc1OC)C(C(=O)NCc1ccco1)C1c3ccccc3CCN1C2=O (stereo not drawn),10.7% (inactive)
22,CCOC(=O)C1CCCN(C(=O)c2cncc(Br)c2)C1 (stereo not drawn),82.7% (active)
23,Cc1c(Nc2cc(N3CCCC(C)C3)c3nonc3c2[N+](=O)[O-])c(=O)n(-c2ccccc2)n1C (stereo not drawn),19.5% (inactive)
